Reference: PubChem BioAssay AID652197 (Broad Institute, 2013)
“And” between values parts separate entries of the source, which are not always exact repeats. Identical values can stand only once. In all, about 340,000 compounds went through this assay and about 500 (0.15%) were called active.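 How the source made its calls: active means mean replicate inhibition of at least 30%, or all replicates individually reaching that 30% level; inactive means mean below 30% and not every replicate reaching it.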 Only a selection was taken, and actives are over-represented in it overall.

What follows are compounds tested against Endoplasmic reticulum aminopeptidase 1 (Homo sapiens) (UniProt Q9NZ08) (assay: human ERAP1 aminopeptidase inhibitors, primary screen, biochemical, single point, plate reader (AID 652197;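 further: 0% = neutral control wells and 100% = L-leucinethiol positive control wells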)). Conditions: recombinant ERAP1, Leu-AMC fluorescence, 60 min; at 10.7 µM; stronger effect = higher value.
Chain of Endoplasmic reticulum aminopeptidase 1 (Homo sapiens) (Q9NZ08 whole entry, looked up): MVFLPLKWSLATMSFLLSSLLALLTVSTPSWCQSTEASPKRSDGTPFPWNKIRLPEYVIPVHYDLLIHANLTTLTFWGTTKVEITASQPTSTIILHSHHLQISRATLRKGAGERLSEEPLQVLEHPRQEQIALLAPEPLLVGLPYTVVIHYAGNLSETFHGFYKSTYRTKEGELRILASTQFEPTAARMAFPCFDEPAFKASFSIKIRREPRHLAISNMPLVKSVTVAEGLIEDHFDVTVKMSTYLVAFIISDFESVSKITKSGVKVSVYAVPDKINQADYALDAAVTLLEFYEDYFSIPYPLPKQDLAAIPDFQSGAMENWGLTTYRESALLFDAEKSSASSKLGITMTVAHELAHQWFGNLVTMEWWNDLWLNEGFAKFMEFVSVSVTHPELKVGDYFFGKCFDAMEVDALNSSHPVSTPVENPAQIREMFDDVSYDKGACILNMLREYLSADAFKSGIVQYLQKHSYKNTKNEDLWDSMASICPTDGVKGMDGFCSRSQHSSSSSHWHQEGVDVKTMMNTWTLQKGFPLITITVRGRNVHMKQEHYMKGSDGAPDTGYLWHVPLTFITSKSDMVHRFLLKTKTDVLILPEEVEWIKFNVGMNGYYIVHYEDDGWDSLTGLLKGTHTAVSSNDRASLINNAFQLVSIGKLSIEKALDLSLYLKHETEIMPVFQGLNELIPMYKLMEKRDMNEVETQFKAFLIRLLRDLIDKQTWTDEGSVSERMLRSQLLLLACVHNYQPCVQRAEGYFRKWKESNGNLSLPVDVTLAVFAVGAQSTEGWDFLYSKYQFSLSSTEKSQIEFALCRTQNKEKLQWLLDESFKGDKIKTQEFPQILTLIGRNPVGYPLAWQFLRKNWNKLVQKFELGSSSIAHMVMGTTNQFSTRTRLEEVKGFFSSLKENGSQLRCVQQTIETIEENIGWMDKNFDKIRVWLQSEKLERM

inhibition, inactive:
O=C(N[C@H]1CC[C@@H](CCNS(=O)(=O)c2ccccc2)O[C@H]1CO)c1cccnc1 -2.04%
CC(C)NC(=O)N1[C@H](CO)[C@H](c2ccccc2)C12CN(C(=O)Cc1cccnc1)C2 0.883%
CCCC(=O)Nc1ccc2c(c1)OC[C@@H](C)N(CC1CCOCC1)C[C@H](C)[C@H](OC)CN(C)C2=O 6.53%
CN1C(=O)c2cc(NC(=O)C3CC3)ccc2OC[C@H]2O[C@H](CC(=O)O)CC[C@H]21 -5.19%
Cc1ccc(S(=O)(=O)CCC(=O)OCC(=O)NCCc2ccc(S(N)(=O)=O)cc2)cc1 -0.437%
C[C@H](NC(=O)[C@@H]1[C@@H](CO)[C@@H]2Cn3c(ccc(-c4cccc(F)c4)c3=O)[C@@H]2N1C)c1ccccc1 5.74%
COc1ccc(S(=O)(=O)Nc2ccc3c(c2)C(=O)N([C@@H](C)CO)C[C@H](C)[C@H](CN(C)S(=O)(=O)c2c(C)noc2C)OCCCC[C@@H](C)O3)cc1 -3.22%
C[C@@H]1CN([C@H](C)CO)C(=O)c2cc(NS(C)(=O)=O)ccc2O[C@H]1CN(C)C(=O)Nc1cccc2ccccc12 0.237%
C[C@@H]1CN([C@@H](C)CO)C(=O)c2cc(C#CC3CCCCC3)cnc2O[C@H]1CN(C)C(=O)Cc1ccccn1 4.3%
C[C@H]1CN([C@@H](C)CO)C(=O)Cc2cc(NC(=O)Cn3cnnn3)ccc2O[C@H]1CN(C)CC1CC1 2.17%
CN(C)C(=O)C[C@H]1C[C@H]2c3cc(NC(=O)Nc4ccc(C(F)(F)F)cc4)ccc3O[C@H]2[C@@H](CO)O1 -0.814%
COc1ccccc1S(=O)(=O)N[C@@H]1C=C[C@H](CC(=O)NCc2cccc(F)c2)O[C@H]1CO 0.371%
O=C(C[C@H]1C=C[C@H](NC(=O)Nc2cc(F)ccc2F)[C@@H](CO)O1)NCc1ccccn1 -1.22%
Cc1ccc2[nH]c(=O)c(CN(C)S(=O)(=O)c3cccc4nonc34)cc2c1 0.344%
CO[C@@H]1CC[C@@H]2CCOc3ccc(C#N)cc3C(=O)N(C)C[C@@H](OC)[C@@H](C)C(=O)N(C)C[C@H]1O2 -4.56%
COc1ccc(C#Cc2cnc3c(c2)C(=O)N([C@H](C)CO)C[C@@H](C)[C@@H](CN(C)C(=O)CN(C)C)O3)cc1 6.88%
C[C@@H]1CN([C@@H](C)CO)C(=O)c2cc(NC(=O)Nc3ccc(F)cc3)ccc2O[C@H]1CN(C)CC1CCCCC1 -0.385%
O=C(OCC(=O)c1c[nH]c2ccccc12)c1cccc(O)c1 -0.958%
CO[C@@H]1CN(C)C(=O)c2ccc(NC(=O)Nc3c(C)noc3C)cc2OC[C@@H](C)N(C(=O)Nc2cccc(Cl)c2)C[C@H]1C -0.693%
O=C(OCC(=O)N1CCN(C(=O)c2ccco2)CC1)c1ccc(Cl)c(Cl)c1 0.999%
O=C(C[C@@H]1C=C[C@H](NC(=O)C2CCC2)[C@@H](CO)O1)NCC1CC1 0.604%
CCN(CC)CCn1cnc2c1c(=O)[nH]c(=O)n2Cc1ccccc1 -0.129%
Cc1nc2cccnc2nc1C 1.29%
COc1ccc(-c2ccc([C@@H]3[C@H](CN(C)S(C)(=O)=O)N[C@@H]3CO)cc2)cc1 -0.559%
COCCNC(=O)c1snc2ccc(Cl)cc12 -4.43%
O=C1C(Cl)=C(Oc2ccccc2)C(=O)c2ccccc21 4.33%
O=C(C1CCC1)N1CC(=O)N2[C@H](C1)[C@@H](c1ccc(-c3ccccc3F)cc1)[C@@H]2CO -0.661%
CCC(=O)N1[C@H](C(=O)NC2CCC2)[C@@H](CO)[C@@H]2Cn3c(cccc3=O)[C@@H]21 -1.13%
COc1ccc(NC(=O)N(C)C[C@H]2Oc3ccc(N(C)C)cc3C(=O)N([C@@H](C)CO)C[C@H]2C)cc1 3.18%
C/C=C/c1ccc([C@H]2[C@H](CO)N(C(=O)CN(C)C)C23CN(C(=O)C2CC2)C3)cc1 -1.65%
O=C(Cc1ccccn1)N[C@H]1CC[C@H](CCn2cc(-c3ccc(F)cc3)nn2)O[C@H]1CO -3.36%
CN1CCCCC(NC(=O)C(C)(C)C)C1=O (configuration not stated) -3.81%
COc1ccc(CNC(=O)C[C@H]2C[C@@H]3c4cc(NC(=O)NC5CCCC5)ccc4O[C@@H]3[C@H](CO)O2)cc1 2.29%
CO[C@H]1CN(C)C(=O)c2ccc(NC(=O)c3ccc4c(c3)OCO4)cc2OC[C@@H](C)NC[C@@H]1C 0.503%
C[C@H]1CN([C@@H](C)CO)C(=O)c2cc(NC(=O)Cn3cnnn3)ccc2O[C@H]1CN(C)S(C)(=O)=O -0.7%
COc1ccc2c3c(n(C)c2c1)[C@H](CO)N(C(=O)NC(C)C)CC31CCN(C(=O)NC(C)C)CC1 -0.444%
O=C1CNC[C@H]2[C@@H](c3ccc(C4=CCCC4)cc3)[C@@H](CO)N12 -1.67%
O=C(C[C@H]1CC[C@H]2NC[C@@H](O)COC[C@@H]2O1)NCCN1CCCC1 1.06%
C[C@H]1CN([C@@H](C)CO)C(=O)c2cc(NS(=O)(=O)c3cccs3)ccc2O[C@@H]1CN(C)C(=O)Nc1ccccc1 -2.47%
CC(=O)O[C@H]1CC[C@@]2(C)[C@@H](CC[C@@H]3[C@@H]2CC[C@]2(C)[C@@H](C(C)(C)O)C[C@@H]32)C1 -4.42%
O=C(Nc1cccc(Cl)c1)N[C@@H]1CC[C@@H](CCNC(=O)C2CCOCC2)O[C@@H]1CO -1.57%
Cc1ccc(-c2ccc(C3[C@H]4CNC[C@@H]3N4S(=O)(=O)c3ccccc3C)cc2)cc1 (some centres not stated) 1.57% and -0.081%
CO[C@H]1CN(C)C(=O)c2ccc(NC(=O)CC(F)(F)F)cc2OC[C@H](C)N(C(=O)C2CC2)C[C@H]1C 1.15%
O=C(Cc1ccccc1)N1C[C@@H]2[C@H](c3ccccc31)[C@@H](CO)N2C(=O)C1CCOCC1 -0.84%
COc1ccc2c3c([nH]c2c1)[C@H](CO)N(C(=O)C1CCC1)CC31CCN(Cc2cccc(F)c2)CC1 0.436%
CCCNC(=O)Nc1ccc2c(c1)C(=O)N(C)C[C@H](OC)[C@H](C)CN[C@@H](C)CO2 -2.85%
O=C(C[C@H]1CC[C@H]2[C@@H](COC[C@@H](O)CN2CC2CCCC2)O1)NCC1CC1 -1.66%
COc1ccc(CCNC(=O)COC(=O)c2cnc(Cl)c(Cl)c2)cc1 -0.478%
O=C(c1ccc(F)cc1)N1CC(=O)N2[C@@H](CO)[C@@H](c3ccc(C#Cc4ccc(F)cc4)cc3)[C@@H]2C1 -1.04%
C#Cc1ccc([C@H]2C=C(C(=O)O)O[C@@H](OCC)[C@@H]2CCCO)cc1 -6.5%
Cc1ccccc1S(=O)(=O)N1[C@H](C#N)[C@H](c2ccccc2)[C@@H]1CO 1.23%
Nc1nc(NCC(=O)O)nc(N2CCCCCC2)c1[N+](=O)[O-] 4.98%
CCNC(=O)Nc1ccc2c(c1)C(=O)N(C)[C@H]1CC[C@@H](CC(=O)N[C@@H](C)c3ccccc3)O[C@H]1CO2 -1.42%
CC(=O)N(C)C[C@H]1[C@H](c2ccc(C3=CCCCC3)cc2)[C@H](CO)N1CC1CC1 2.34%
CC(C)C#Cc1cnc2c(c1)C(=O)N([C@H](C)CO)C[C@H](C)[C@@H](CN(C)C(=O)Nc1cc(F)ccc1F)O2 1.03%
Cc1noc(C)c1NC(=O)N(C)C[C@@H]1OCCCC[C@H](C)Oc2ccc(NC(=O)C3CCCCC3)cc2C(=O)N([C@H](C)CO)C[C@@H]1C 1.95%
O=C(C[C@@H]1CC[C@H](NC(=O)CN2CCOCC2)[C@@H](CO)O1)NCCc1ccccc1 0.528%
Cc1ccc(S(=O)(=O)Nc2ccc3c(c2)C(=O)N([C@@H](C)CO)C[C@@H](C)[C@H](CN(C)Cc2ccc(Cl)c(Cl)c2)OCCCC[C@@H](C)O3)cc1 0.461%
N#C[C@@H]1[C@H](c2ccccc2-c2ccccc2F)[C@@H](CO)N1C(=O)C1CCOCC1 0.396%

inhibition, active:
Cc1ccc(CCCOC(=O)C[N+]2(C)CCCC2)cc1 106%
CCCc1nc(-c2cc3cc(C)ccc3[nH]c2=O)no1 55.1%
Cc1ccc(CCCOC(=O)C[N+]2(C)CCCCC2)cc1 30.8%
Cc1nc2ccc(N)nc2nc1C 31.2%
C[C@H]([C@@H](O)[C@@H](O)[C@@H](C)C(C)(C)C)[C@H]1CC[C@H]2C3CC[C@H]4C[C@H](OS(=O)(=O)O)[C@@H](OS(=O)(=O)O)C[C@]4(C)[C@H]3CC[C@]12C (some centres not stated) 51.7%
COc1ccc(C(=O)NCc2nnc(SCCOc3ccccc3)n2C)cc1 31.3%
COc1ccc(CCOC(=O)CNC(=O)c2ccc(Cl)cc2Cl)cc1 37.4%
O=C(O)c1[nH]c2ccccc2c1C(c1cccc(O)c1)c1c(C(=O)O)[nH]c2ccccc12 34.8%
